# Where two headings read alike, the source gives them in different places.
# Legend:
# Parameters in all cases: species or system human, MV4-11 + K-562 + COLO205 + SK-N-BE2 + OVCAR-8
# MAPK9 = conditions: read-out: apparent Kd, n = 1
# MAP2K5 = conditions: read-out: apparent Kd; compound concentrations: 100 nM and 1000 nM (sheet 'Samples'), CATDS: 9.4704147517168505E-2; n = 1
# CDK17 = conditions: read-out: apparent Kd, compound concentrations: 100 nM and 1000 nM (sheet 'Samples'), n = 1
# DJA1 = test system: T1, DJA1; conditions: read-out: apparent Kd, compound concentrations: 100 nM and 1000 nM (sheet 'Samples'), n = 1
# T1 construct: gene DNAJA1
# PLK4 = conditions: read-out: apparent Kd, n = 1
# PRKD3 = conditions: read-out: apparent Kd, n = 1
# ZAK = conditions: read-out: apparent Kd, n = 1
# BTK = conditions: read-out: apparent Kd, n = 1
# EPHB6 = conditions: read-out: apparent Kd, n = 1
# FLT4 = conditions: read-out: apparent Kd, compound concentrations: 100 nM and 1000 nM (sheet 'Samples'), n = 1
# TNK2 = conditions: read-out: apparent Kd, n = 1
# AURKB = conditions: read-out: apparent Kd, compound concentrations: 100 nM and 1000 nM (sheet 'Samples'), n = 1
# BMPR1B = conditions: read-out: apparent Kd, compound concentrations: 100 nM and 1000 nM (sheet 'Samples'), n = 1
# JAK2 = conditions: read-out: apparent Kd, n = 1
# AKT2 = conditions: read-out: apparent Kd, n = 1
# NLK = conditions: read-out: apparent Kd; compound concentrations:100 nM and 1000 nM (sheet 'Samples'); n = 1
# MAPKAPK2 = conditions: read-out: apparent Kd, n = 1
# EPHA5 = conditions: read-out: apparent Kd, n = 1
# EPHB1 = conditions: read-out: apparent Kd, n = 1
# [1] = compound concentrations:100 nM and 1000 nM (sheet 'Samples')
smiles,measurement,setting,value
Fc1ccc(-c2c(-c3ccncc3)[nH]c3nccnc23)cc1 [RO1155697-000],potency estimated from few doses,MAPK9; [1],368 nM
N#Cc1cnc2cc(-c3cnc(CNCCN4CCOCC4)s3)ccc2c1Nc1ccc(Oc2ccccc2)cc1 [GW664114X],potency estimated from few doses,MAP2K5,230 nM
CC(=O)N1CCN(c2ccc(Nc3nccc(-c4sc(C(C)C)nc4-c4cccc(NS(=O)(=O)c5cccc(Cl)c5)c4)n3)cn2)CC1 [GSK1660437A],potency estimated from few doses,CDK17; CATDS: 5.6429200744427303E-2,643 nM
same,potency estimated from few doses,DJA1; CATDS: 3.8253703176693299E-2,1690 nM
same,potency estimated from few doses,"PLK4; compound concentrations: 100 nM and 1000 nM (sheet 'Samples'), CATDS: 0.17154832295699199",114 nM
same,potency estimated from few doses,"PRKD3; compound concentrations: 100 nM and 1000 nM (sheet 'Samples'), CATDS: 4.4377312299456101E-2",1110 nM
same,potency estimated from few doses,"ZAK; compound concentrations: 100 nM and 1000 nM (sheet 'Samples'), CATDS: 3.4947671861574499E-2",2310 nM
CC(C)c1nc(-c2cccc(NS(=O)(=O)c3c(F)cccc3F)c2)c(-c2ccnc(Nc3ccc(N4CCOCC4)nc3)n2)s1.Cl [GSK1723980B],potency estimated from few doses,"BTK; compound concentrations: 100 nM and 1000 nM (sheet 'Samples'), CATDS: 1.5505297907028599E-2",1260 nM
same,potency estimated from few doses,CDK17; CATDS: 1.84448623420372E-2,647 nM
same,potency estimated from few doses,"EPHB6; compound concentrations: 100 nM and 1000 nM (sheet 'Samples'), CATDS: 2.4657232775903402E-2",294 nM
same,potency estimated from few doses,FLT4; CATDS: 3.28978835638193E-2,161 nM
same,potency estimated from few doses,"PLK4; compound concentrations: 100 nM and 1000 nM (sheet 'Samples'), CATDS: 6.4259568423255198E-2",54.8 nM
same,potency estimated from few doses,"PRKD3; compound concentrations: 100 nM and 1000 nM (sheet 'Samples'), CATDS: 3.3451662470077102E-2",156 nM
same,potency estimated from few doses,"TNK2; compound concentrations: 100 nM and 1000 nM (sheet 'Samples'), CATDS: 1.9330772041295699E-2",558 nM
same,potency estimated from few doses,"ZAK; compound concentrations: 100 nM and 1000 nM (sheet 'Samples'), CATDS: 1.6677685613390399E-2",926 nM
CNC(=O)c1ccccc1Nc1nc(Nc2cccc(CS(C)(=O)=O)c2)ncc1C.O=CO [GSK1520489A],potency estimated from few doses,AURKB; CATDS: 5.1121534714452903E-2,22.6 nM
same,potency estimated from few doses,BMPR1B; CATDS: 1.50633752553141E-2,288 nM
same,potency estimated from few doses,"BTK; compound concentrations: 100 nM and 1000 nM (sheet 'Samples'), CATDS: 3.3529613297139299E-2",46.5 nM
same,potency estimated from few doses,FLT4; CATDS: 2.0677135389333402E-2,127 nM
same,potency estimated from few doses,"JAK2; compound concentrations: 100 nM and 1000 nM (sheet 'Samples'), CATDS: 1.0777709602795499E-2",917 nM
same,potency estimated from few doses,"MAPK9; compound concentrations: 100 nM and 1000 nM (sheet 'Samples'), CATDS: 1.0219205948468601E-2",1170 nM
same,potency estimated from few doses,"PLK4; compound concentrations: 100 nM and 1000 nM (sheet 'Samples'), CATDS: 5.6526690593712202E-2",19.3 nM
CC(C)c1nc(-c2ccc(F)c(NS(=O)(=O)c3c(F)cccc3F)c2)c(-c2ccnc(Nc3ccc(N4CCOCC4)nc3)n2)s1 [GSK1804250A],potency estimated from few doses,EPHB6; [1],738 nM
same,potency estimated from few doses,PLK4; [1],403 nM
same,potency estimated from few doses,PRKD3; [1],510 nM
same,potency estimated from few doses,TNK2; [1],232 nM
same,potency estimated from few doses,ZAK; [1],1410 nM
Nc1nc(N)c2nc(-c3ccccc3)[nH]c2n1 [SKF-12778],potency estimated from few doses,AKT2; [1],1570 nM
same,potency estimated from few doses,BTK; [1],1330 nM
same,potency estimated from few doses,JAK2; [1],66.2 nM
same,potency estimated from few doses,MAPK9; [1],2000 nM
same,potency estimated from few doses,NLK,1660 nM
NS(=O)(=O)CCc1cccc(Nc2nccc(-c3c(-c4cccc(NC(=O)c5c(F)cccc5F)c4)nn4ccccc34)n2)c1 [GSK336735A],potency estimated from few doses,AURKB; CATDS: 5.6735057475689701E-2,1260 nM
same,potency estimated from few doses,"BTK; compound concentrations: 100 nM and 1000 nM (sheet 'Samples'), CATDS: 6.9613472327250694E-2",756 nM
Cn1cc(-c2ccc3c(c2)CCN3C(=O)Cc2cccc(Cl)c2)c2c(N)ncnc21 [GSK2606590A],potency estimated from few doses,AURKB; CATDS: 0.34532909823612901,968 nM
CS(=O)(=O)Cc1ccc(Nc2nccc(-c3c(-c4cccc(NC(=O)c5c(F)cccc5F)c4)nn4ccccc34)n2)cc1 [GSK323543A],potency estimated from few doses,"BTK; compound concentrations: 100 nM and 1000 nM (sheet 'Samples'), CATDS: 6.87410205009992E-2",1140 nM
same,potency estimated from few doses,"MAPKAPK2; compound concentrations: 100 nM and 1000 nM (sheet 'Samples'), CATDS: 7.72685747843148E-2",870 nM
CC(=O)N1CCN(c2ccc(Nc3nccc(-c4sc(C(C)C)nc4-c4cccc(NS(=O)(=O)c5ccccc5)c4)n3)cn2)CC1 [GSK1645872A],potency estimated from few doses,BMPR1B; CATDS: 3.2416583266463302E-2,615 nM
same,potency estimated from few doses,CDK17; CATDS: 3.2303603060191699E-2,620 nM
same,potency estimated from few doses,"EPHB6; compound concentrations: 100 nM and 1000 nM (sheet 'Samples'), CATDS: 2.50190585057842E-2",1230 nM
same,potency estimated from few doses,FLT4; CATDS: 2.4036705391895501E-2,1410 nM
same,potency estimated from few doses,"PLK4; compound concentrations: 100 nM and 1000 nM (sheet 'Samples'), CATDS: 4.4195990908193997E-2",331 nM
same,potency estimated from few doses,"PRKD3; compound concentrations: 100 nM and 1000 nM (sheet 'Samples'), CATDS: 5.5326802343899903E-2",227 nM
same,potency estimated from few doses,"ZAK; compound concentrations: 100 nM and 1000 nM (sheet 'Samples'), CATDS: 2.8355440499728699E-2",855 nM
CNc1nccc(-c2c(-c3ccc(F)cc3)ncn2C2CCN(C)CC2)n1 [SB-222903],potency estimated from few doses,EPHA5; [1],465 nM
same,potency estimated from few doses,MAPK9; [1],462 nM
same,potency estimated from few doses,MAPKAPK2; [1],49 nM
same,potency estimated from few doses,NLK,19.1 nM
Cc1ccc(O)cc1Nc1ccnc2ccc(C(C)(C)C)cc12 [GW856805X],potency estimated from few doses,"EPHA5; compound concentrations: 100 nM and 1000 nM (sheet 'Samples'), CATDS: 8.5514092870098604E-2",16.4 nM
same,potency estimated from few doses,"EPHB1; compound concentrations: 100 nM and 1000 nM (sheet 'Samples'), CATDS: 6.9197667639957702E-2",25.7 nM
Cl.Cn1c(=O)c(Cc2ccc(F)cc2F)cc2cnc(NC3CCOCC3)nc21 [RO3308757-001],potency estimated from few doses,EPHA5; [1],399 nM
same,potency estimated from few doses,EPHB1; [1],541 nM
same,potency estimated from few doses,MAPK9; [1],1030 nM
same,potency estimated from few doses,MAPKAPK2; [1],669 nM
same,potency estimated from few doses,PLK4; [1],963 nM
same,potency estimated from few doses,TNK2; [1],230 nM
CN1CCN(c2ccc(Nc3nc(N)c(C(=O)c4ccc5c(c4)OCCO5)s3)cc2)CC1 [RO0505124-000],potency estimated from few doses,"JAK2; compound concentrations: 100 nM and 1000 nM (sheet 'Samples'), CATDS: 0.61009142123011895",50.1 nM
Cn1cc(-c2ccc3c(c2)CCN3C(=O)Cc2cc(F)cc(C(F)(F)F)c2)c2c(N)ncnc21 [GSK2635225A],potency estimated from few doses,"AKT2; compound concentrations: 100 nM and 1000 nM (sheet 'Samples'), CATDS: 0.123001791308401",1850 nM
same,potency estimated from few doses,DJA1; CATDS: 0.15894194998460401,902 nM

# — publication PMC11062922 (Nature Chemical Biology, 2023)
